# Experimental data published in publication PMC11062922 (Nature Chemical Biology, 2023).
# Like-named read-outs stand apart in the source and are kept apart here.
# What was measured:
# Design in all cases: species or system human, MV4-11 + K-562 + COLO205 + SK-N-BE2 + OVCAR-8
# DDR1 = conditions: read-out: apparent Kd, n = 1
# DCTPP1 = conditions: read-out: apparent Kd; compound concentrations:100 nM and 1000 nM (sheet 'Samples'); n = 1
# MAPK14 = conditions: read-out: apparent Kd, n = 1
# MAPK6 = conditions: read-out: apparent Kd; compound concentrations:100 nM and 1000 nM (sheet 'Samples'); n = 1
# NTRK1 = conditions: read-out: apparent Kd; compound concentrations:100 nM and 1000 nM (sheet 'Samples'); n = 1
# NUAK1 = conditions: read-out: apparent Kd; compound concentrations:100 nM and 1000 nM (sheet 'Samples'); n = 1
# PHKG2 = conditions: read-out: apparent Kd; compound concentrations:100 nM and 1000 nM (sheet 'Samples'); n = 1
# PRKD2 = conditions: read-out: apparent Kd; compound concentrations:100 nM and 1000 nM (sheet 'Samples'); n = 1
# FLT3 = conditions: read-out: apparent Kd, compound concentrations: 100 nM and 1000 nM (sheet 'Samples'), n = 1
# FLT4 = conditions: read-out: apparent Kd, compound concentrations: 100 nM and 1000 nM (sheet 'Samples'), n = 1
# JAK2 = conditions: read-out: apparent Kd; compound concentrations: 100 nM and 1000 nM (sheet 'Samples'), CATDS: 0.17425354278837099; n = 1
# RET = conditions: read-out: apparent Kd; compound concentrations: 100 nM and 1000 nM (sheet 'Samples'), CATDS: 0.369571760306865; n = 1
# DDR2 = conditions: read-out: apparent Kd; compound concentrations: 100 nM and 1000 nM (sheet 'Samples'), CATDS: 0.43397569756313797; n = 1
# CSNK1D = conditions: read-out: apparent Kd; compound concentrations: 100 nM and 1000 nM (sheet 'Samples'), CATDS: 7.6983160773696893E-2; n = 1
# CSNK1E = conditions: read-out: apparent Kd; compound concentrations: 100 nM and 1000 nM (sheet 'Samples'), CATDS: 7.2450949047452695E-2; n = 1
# NLK = conditions: read-out: apparent Kd; compound concentrations: 100 nM and 1000 nM (sheet 'Samples'), CATDS: 9.9124712412078902E-2; n = 1
# PKN3 = conditions: read-out: apparent Kd; compound concentrations: 100 nM and 1000 nM (sheet 'Samples'), CATDS: 0.57773444025704901; n = 1
# RIPK2 = conditions: read-out: apparent Kd; compound concentrations: 100 nM and 1000 nM (sheet 'Samples'), CATDS: 0.16475470795078001; n = 1
# SPR = conditions: read-out: apparent Kd; compound concentrations: 100 nM and 1000 nM (sheet 'Samples'), CATDS: 9.9495378731818698E-2; n = 1
# TESK2 = conditions: read-out: apparent Kd; compound concentrations: 100 nM and 1000 nM (sheet 'Samples'), CATDS: 7.5715174552883194E-2; n = 1
# TGFBR2 = conditions: read-out: apparent Kd; compound concentrations: 100 nM and 1000 nM (sheet 'Samples'), CATDS: 8.5739105668182394E-2; n = 1
# TP53RK = conditions: read-out: apparent Kd; compound concentrations: 100 nM and 1000 nM (sheet 'Samples'), CATDS: 9.9453344807386698E-2; n = 1
# CSNK2A2 = conditions: read-out: apparent Kd, compound concentrations: 100 nM and 1000 nM (sheet 'Samples'), n = 1
# DJA1 = tested on: T1, DJA1; conditions: read-out: apparent Kd; compound concentrations: 100 nM and 1000 nM (sheet 'Samples'), CATDS: 0.455945316982168; n = 1
# T1 construct: gene DNAJA1
# NQO2 = conditions: read-out: apparent Kd; compound concentrations: 100 nM and 1000 nM (sheet 'Samples'), CATDS: 0.17633941136765999; n = 1
# CSNK2A1;CSNK2A3 = conditions: read-out: apparent Kd, compound concentrations: 100 nM and 1000 nM (sheet 'Samples'), n = 1
# PRKAA2 = conditions: read-out: apparent Kd; compound concentrations: 100 nM and 1000 nM (sheet 'Samples'), CATDS: 0.28519609584928202; n = 1
# [1] = compound concentrations:100 nM and 1000 nM (sheet 'Samples')
smiles,measurement,setting,value
Cn1cc(-c2ccc3c(c2)CCN3C(=O)Cc2cccc(C(F)(F)F)c2)c2c(N)ncnc21 [GSK2606414A],potency estimated from few doses,DDR1; [1],1550 nM
NCC1CNC(=O)c2cc3ccc(C(=O)Nc4cccnc4)cc3n2C1 (stereo not shown) [BI00614644],potency estimated from few doses,DCTPP1,1830 nM
same,potency estimated from few doses,MAPK14; [1],1320 nM
same,potency estimated from few doses,MAPK6,1330 nM
same,potency estimated from few doses,NTRK1,1520 nM
same,potency estimated from few doses,NUAK1,1090 nM
same,potency estimated from few doses,PHKG2,1110 nM
same,potency estimated from few doses,PRKD2,950 nM
CN(c1ccc2c(c1)nc(NCc1ccccc1)n2C)c1ccnc(Nc2ccc(CS(C)(=O)=O)cc2)n1.Cl [GW811603A],potency estimated from few doses,"DDR1; compound concentrations: 100 nM and 1000 nM (sheet 'Samples'), CATDS: 0.142121036969732",962 nM
same,potency estimated from few doses,FLT3; CATDS: 0.139763894659995,1030 nM
same,potency estimated from few doses,FLT4; CATDS: 0.42297219111770701,63.4 nM
same,potency estimated from few doses,JAK2,465 nM
same,potency estimated from few doses,RET,79.9 nM
COC(=O)Nc1nc2cc(Oc3ccc(NC(=O)Nc4ccccc4)cc3)ccc2[nH]1.Cl [GW694590A],potency estimated from few doses,"DDR1; compound concentrations: 100 nM and 1000 nM (sheet 'Samples'), CATDS: 0.58971878257752297",426 nM
same,potency estimated from few doses,DDR2,799 nM
CN(C)CCN(C)C(=O)c1cc(-c2ccncc2)c(-c2ccc(Cl)c(O)c2)o1 [SB-710397_KCGS],potency estimated from few doses,CSNK1D,1400 nM
same,potency estimated from few doses,CSNK1E,1720 nM
same,potency estimated from few doses,"MAPK14; compound concentrations: 100 nM and 1000 nM (sheet 'Samples'), CATDS: 9.6688337398944404E-2",748 nM
same,potency estimated from few doses,NLK,705 nM
same,potency estimated from few doses,PKN3,30.8 nM
same,potency estimated from few doses,RIPK2,247 nM
same,potency estimated from few doses,SPR,698 nM
same,potency estimated from few doses,TESK2,1480 nM
same,potency estimated from few doses,TGFBR2,1020 nM
same,potency estimated from few doses,TP53RK,699 nM
CCS(=O)(=O)c1ccc(OC)c(Nc2ncc(-c3ccc(F)cc3)o2)c1.Cl [GW591947A],potency estimated from few doses,CSNK2A2; CATDS: 0.17401411869460601,1860 nM
same,potency estimated from few doses,DJA1,131 nM
same,potency estimated from few doses,FLT4; CATDS: 0.41854797783311298,152 nM
same,potency estimated from few doses,NQO2,1750 nM
CC1=C(C(=O)Nc2ccc3[nH]ncc3c2)C(c2ccc(F)cc2)NC(=O)N1 (stereo not shown) [GSK180736A],potency estimated from few doses,CSNK2A1;CSNK2A3; CATDS: 0.33639720251881999,978 nM
same,potency estimated from few doses,CSNK2A2; CATDS: 0.39667360391151801,718 nM
same,potency estimated from few doses,PRKAA2,1410 nM
COc1ccc(CCNC2=NC(=O)/C(=C/c3ccc4ncccc4c3)S2)cc1 [RO4498476-000],potency estimated from few doses,CSNK2A1;CSNK2A3; CATDS: 0.299531148324096,1610 nM
same,potency estimated from few doses,CSNK2A2; CATDS: 0.294198980295866,1680 nM
same,potency estimated from few doses,FLT3; CATDS: 0.44201063534771401,756 nM
CC(=O)c1c(C)c2cnc(Nc3ccn(C)n3)nc2n(C2CCCC2)c1=O [PFE-PKIS_44],potency estimated from few doses,CSNK2A1;CSNK2A3; CATDS: 0.47499416496698399,2260 nM
same,potency estimated from few doses,CSNK2A2; CATDS: 0.52778498170906496,1830 nM
